The source made the active and inactive calls.
Columns and labels:
[1] = E. coli DRC41 culture turbidity changes, primary screen, E. coli filamentation inducer project, strain DRC41, OD650, 48 h (AID 1152);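 note: E. coli MC1000 strain DRC41 lacking acrAB efflux pump and sulA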; settings: E. coli DRC41 (acrAB sulA), higher = more signal, called active from +8 up or from −8 down
[2] = small-molecule binders of probe aLefty1, primary screen, biochemical, small-molecule microarray, 635/667 nm fluorescence (AID 1153); settings: higher = more signal;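 note: score merges spot fluorescence with signal-to-noise ratio from the scanned slide images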
[3] = PSAC antagonists in infected red cells, primary screen, cell-based, P. falciparum Indochina, OD700, 1 h (AID 1154); settings: P. falciparum Indochina infected RBC osmotic lysis, higher = more signal, called active from +8 up or from −8 down
[4] = PSAC antagonists in infected red cells, primary screen, cell-based, P. falciparum Indochina, OD700, 2 h (AID 1155);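 note: lysis reports solute entry through the parasite surface anion channel PSAC; channel blockers reduce lysis of infected cells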; settings: P. falciparum Indochina infected erythrocytes, osmotic lysis OD700; higher = more signal, called active from +8 up or from −8 down
[5] = osmotic lysis modulators in infected erythrocytes, primary screen, PSAC antagonist project, cell-based, P. falciparum Indochina, OD700, 3 h (AID 1156); settings: higher = more signal, called active from +8 up or from −8 down
[6] = PSAC antagonists in infected red cells, primary screen, cell-based, P. falciparum Indochina, OD700, 18 h (AID 1157); settings: P. falciparum Indochina infected erythrocytes, osmotic lysis OD700, 18 h; higher = more signal, called active from +8 up or from −8 down
[7] = modulators of S6 phosphorylation in cells, primary screen, cell-based, A549, cytoblot, luminescence, serum-stimulated (AID 1158); settings: A549 phospho-S6 cytoblot, 5 h, higher = more signal;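 note: serum-stimulated A549 lung adenocarcinoma cells; signal is phosphorylated S6 detected by cytoblot immunostaining with HRP secondary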
[8] = molecular target: NADPH oxidase 2 (Homo sapiens) (UniProt P04839); assay: NOX2-dependent H2O2 signal modulators, primary screen, NOX inhibitor project, cell-based, HEK293-NOX2, PMA-stimulated, Amplex Red fluorescence (AID 1159); settings: 45 min, higher = more signal, called active from +8 up or from −8 down; note: test concentration not given here
Sequence of NADPH oxidase 2 (Homo sapiens) (P04839 whole entry, looked up): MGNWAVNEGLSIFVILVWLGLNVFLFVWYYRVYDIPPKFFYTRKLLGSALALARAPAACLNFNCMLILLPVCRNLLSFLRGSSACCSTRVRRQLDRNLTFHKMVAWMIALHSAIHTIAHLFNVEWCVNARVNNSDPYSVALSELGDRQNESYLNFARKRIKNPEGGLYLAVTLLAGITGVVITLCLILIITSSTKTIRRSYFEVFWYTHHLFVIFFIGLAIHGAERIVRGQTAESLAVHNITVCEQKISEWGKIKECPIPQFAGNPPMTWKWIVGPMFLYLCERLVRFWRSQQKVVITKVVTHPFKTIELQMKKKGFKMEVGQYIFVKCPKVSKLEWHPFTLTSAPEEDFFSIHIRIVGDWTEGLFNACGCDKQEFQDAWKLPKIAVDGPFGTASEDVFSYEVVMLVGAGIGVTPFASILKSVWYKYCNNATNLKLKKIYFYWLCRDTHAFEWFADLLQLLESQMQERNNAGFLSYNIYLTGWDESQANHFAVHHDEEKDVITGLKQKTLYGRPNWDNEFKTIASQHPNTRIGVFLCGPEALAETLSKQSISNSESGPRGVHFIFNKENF

[9] = molecular target: NADPH oxidase 4 (Homo sapiens) (UniProt Q9NPH5); assay: NOX4-dependent H2O2 signal modulators, primary screen, NOX inhibitor project, cell-based, HEK293-NOX4, tetracycline-induced, Amplex Red fluorescence (AID 1160); settings: 45 min, higher = more signal, called active from +8 up or from −8 down
Sequence of NADPH oxidase 4 (Homo sapiens) (Q9NPH5 whole entry, looked up): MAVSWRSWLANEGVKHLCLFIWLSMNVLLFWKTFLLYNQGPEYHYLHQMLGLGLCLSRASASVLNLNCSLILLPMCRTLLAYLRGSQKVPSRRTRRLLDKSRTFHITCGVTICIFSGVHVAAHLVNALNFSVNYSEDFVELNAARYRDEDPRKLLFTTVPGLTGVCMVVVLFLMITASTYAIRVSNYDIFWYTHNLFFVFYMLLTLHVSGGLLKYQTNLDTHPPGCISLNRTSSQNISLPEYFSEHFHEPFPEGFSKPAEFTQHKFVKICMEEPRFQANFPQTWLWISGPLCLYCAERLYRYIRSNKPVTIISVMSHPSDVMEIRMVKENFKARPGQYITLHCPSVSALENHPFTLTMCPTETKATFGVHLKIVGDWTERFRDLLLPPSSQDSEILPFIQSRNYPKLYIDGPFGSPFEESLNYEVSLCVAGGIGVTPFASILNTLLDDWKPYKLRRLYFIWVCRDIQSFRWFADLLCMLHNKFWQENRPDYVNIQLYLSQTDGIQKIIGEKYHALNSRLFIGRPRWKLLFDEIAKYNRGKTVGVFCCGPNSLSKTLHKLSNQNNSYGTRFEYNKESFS

[10] = molecular target: NADPH oxidase 5 (Homo sapiens) (UniProt Q96PH1); assay: NOX5-dependent H2O2 signal modulators, primary screen, NOX inhibitor project, cell-based, HEK293-NOX5, Amplex Red fluorescence (AID 1161); settings: HEK293-NOX5, ionomycin, 45 min, higher = more signal
Sequence of NADPH oxidase 5 (Homo sapiens) (Q96PH1 whole entry, looked up): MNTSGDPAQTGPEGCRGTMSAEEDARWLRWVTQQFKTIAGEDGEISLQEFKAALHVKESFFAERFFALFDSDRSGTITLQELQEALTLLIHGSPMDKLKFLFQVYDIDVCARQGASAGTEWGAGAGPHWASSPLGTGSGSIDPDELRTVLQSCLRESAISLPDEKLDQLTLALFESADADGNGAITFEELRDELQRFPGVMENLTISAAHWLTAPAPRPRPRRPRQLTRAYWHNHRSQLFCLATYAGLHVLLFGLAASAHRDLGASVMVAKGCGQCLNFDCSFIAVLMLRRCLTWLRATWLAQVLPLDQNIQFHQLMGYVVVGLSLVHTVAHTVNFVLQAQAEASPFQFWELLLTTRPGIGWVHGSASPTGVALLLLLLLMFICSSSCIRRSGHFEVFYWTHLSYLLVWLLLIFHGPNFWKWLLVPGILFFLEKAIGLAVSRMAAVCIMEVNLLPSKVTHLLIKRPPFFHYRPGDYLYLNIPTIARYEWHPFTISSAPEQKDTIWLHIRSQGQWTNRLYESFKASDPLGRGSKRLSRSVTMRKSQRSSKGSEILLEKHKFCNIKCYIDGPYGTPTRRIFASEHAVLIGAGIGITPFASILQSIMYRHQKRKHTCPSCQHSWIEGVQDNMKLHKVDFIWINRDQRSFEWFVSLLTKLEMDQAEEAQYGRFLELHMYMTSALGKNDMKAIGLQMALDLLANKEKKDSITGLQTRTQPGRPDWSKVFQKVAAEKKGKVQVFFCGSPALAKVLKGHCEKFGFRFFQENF

[11] = A549 cell viability effects, profiling panel, calcein-AM fluorescence, 48 h, basal (AID 1162); settings: higher = more signal; note: test concentration not given here
[12] = adipocyte viability effects, profiling panel, cell-based, 3T3-L1 adipocytes, calcein-AM fluorescence, 48 h, basal (AID 1163); settings: 3T3-L1 adipocytes viability, higher = more signal; note: test concentration not given here
[13] = HepG2 cell viability effects, profiling panel, calcein-AM fluorescence, 48 h, basal (AID 1164); settings: higher = more signal; note: test concentration not given here
[14] = MM1S cell viability effects, profiling panel, calcein-AM fluorescence, 48 h, basal (AID 1165); settings: higher = more signal;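 note: viability of MM1S multiple myeloma cells under basal unstimulated conditions; test concentration not given here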
[15] = basal RPMI8226 viability, no added stimulus, profiling panel, cell-based, calcein-AM fluorescence, 48 h, PK04 Diversity Set (AID 1166); settings: RPMI8226 myeloma viability, higher = more signal;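 note: cells grown under basal conditions without added stimulus; test concentration not given here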
[16] = basal HepG2 mitochondrial membrane potential changes, profiling panel, cell-based, JC-1 fluorescence, 24 h, 100 nL compound (AID 1167); settings: higher = more signal; note: test concentration not given here
[17] = basal 3T3-L1 adipocyte mitochondrial potential changes, profiling panel, cell-based, JC-1 fluorescence, 3T3-L1 adipocytes, 24 h, 100 nL compound (AID 1168); settings: JC-1 mitochondrial fluorescence, higher = more signal, called active from +8 up or from −8 down; note: test concentration not given here
[18] = basal RPMI8226 mitochondrial membrane potential changes, profiling panel, cell-based, JC-1 fluorescence, 24 h, 100 nL compound (AID 1169); settings: RPMI8226 myeloma, JC-1 mitochondrial potential fluorescence, higher = more signal; note: test concentration not given here
[19] = basal MM1S mitochondrial membrane potential changes, profiling panel, cell-based, JC-1 fluorescence, 24 h, 100 nL compound (AID 1170); settings: higher = more signal; note: test concentration not given here
[20] = A549 lung cancer cell viability effects, profiling panel, resazurin fluorescence, 24 h, PK04 Diversity Set (AID 1171); settings: higher = more signal, called active from +8 up or from −8 down; note: test concentration not given here

SMILES | z-score [1] | composite z-score [2] | z-score [3] | z-score [4] | z-score [5] | z-score [6] | z-score [7] | z-score [8] | z-score [9] | z-score [10] | z-score [11] | z-score [12] | z-score [13] | z-score [14] | z-score [15] | z-score [16] | z-score [17] | z-score [18] | z-score [19] | z-score [20]
CCCNC(=O)[C@@H]1c2ccccc2C(=O)N(c2ccc(C)cn2)[C@H]1c1ccc(CO)cc1 | -0.292 (inactive) | -0.303 | 1.97 (inactive) | -0.0991 (inactive) | 0.562 (inactive) | 0.0336 (inactive) | 0.214 | 0.114 (inactive) | 0.0822 (inactive) | -0.974 | -0.293 | -0.857 | -0.108 | -0.336 | -0.0505 | -0.833 | 0.123 (inactive) | 0.657 | -0.351 | 0.418 (inactive)
CCOC(=O)NN=C1C[C@@H](O)[C@@H](O)[C@@H]2[C@@H]3C(=O)N(C4CCCCC4)C(=O)[C@@H]3CC[C@@H]12 | -0.0671 (inactive) | -0.147 | 1.61 (inactive) | 0.0554 (inactive) | -1.02 (inactive) | -0.039 (inactive) | 0.492 | -0.000129 (inactive) | 0.328 (inactive) | -0.121 | -0.117 | -0.091 | -0.281 | 0.0416 | -0.771 | -0.426 | -0.61 (inactive) | -0.0516 | 0.134 | -0.361 (inactive)
CCN1C(=O)[C@H]2[C@H]3[C@H](O)[C@H](O)CC(=NOCC=C(C)CCC=C(C)C)[C@H]3CC[C@H]2C1=O | 0.376 (inactive) | -0.0518 | 0.955 (inactive) | -0.506 (inactive) | -0.527 (inactive) | -0.163 (inactive) | -0.0053 | -0.516 (inactive) | 0.301 (inactive) | -1.52 | -0.107 | 0.393 | -0.118 | 0.805 | 0.169 | -0.702 | 0.0735 (inactive) | 0.568 | 0.0613 | -1.01 (inactive)
O=C1[C@H]2[C@H]3[C@H](O)[C@H](O)CC(=NOCc4ccccc4)[C@@H]3CC[C@H]2C(=O)N1C1CCCCC1 | -0.501 (inactive) | 0.056 | 2.79 (inactive) | 0.322 (inactive) | 0.28 (inactive) | 0.352 (inactive) | -0.206 | 1.56 (inactive) | 0.568 (inactive) | -0.818 | -0.128 | -1.08 | -0.622 | -0.615 | 0.0958 | -1.19 | -0.652 (inactive) | 0.886 | -0.101 | 0.36 (inactive)
CCOC(=O)[C@H](CC(C)C)NC(=O)CCC1CC(OC(=O)NCCc2ccc(F)cc2)CC2(CCCC(COC(=O)NCc3ccccc3)O2)O1 (stereo not given in full) | -1.06 (inactive) | 0.0536 | 3.44 (inactive) | -1.22 (inactive) | 1.39 (inactive) | -1.42 (inactive) | 1.78 | -0.945 (inactive) | -0.797 (inactive) | -2.24 | -0.138 | 0.0596 | -3.35 | -3.45 | -3.81 | -2.07 | 0.154 (inactive) | -0.165 | -1.45 | 0.29 (inactive)
COc1ccc([Si](C)(C)[C@@H]2[C@@H](CCO)O[C@]3(C(=O)N(Cc4ccc(NC(C)=O)cc4)c4ccccc43)[C@H]2C)cc1 | 0.694 (inactive) | 0.16 | 23 (active) | 7.13 (inactive) | -0.199 (inactive) | 0.0087 (inactive) | 0.339 | -0.371 (inactive) | -0.0308 (inactive) | 0.207 | -1.98 | 1.37 | -2.77 | -2.47 | -3.9 | -1.29 | -0.0969 (inactive) | -1.18 | -1.93 | -3.2 (inactive)
CC1(C)OCC(C(O)C2=CCCCC2=O)CO1 (stereo not given) | -3.47 (inactive) | 0.138 | 0.0704 (inactive) | 0.137 (inactive) | 0.864 (inactive) | 0.348 (inactive) | 0.315 | 0.362 (inactive) | -0.247 (inactive) | 1.07 | -0.423 | 1.76 | 0.588 | -0.402 | -0.999 | 1.28 | -0.0827 (inactive) | -0.606 | 0.724 | -0.939 (inactive)
CC(CCN1CCc2nc(-c3ccccc3)c(-c3ccccc3)cc2C1)=NO[C@H](C)c1cn([C@@H]2COC[C@H]2O)nn1 | 0.548 (inactive) | 0.0026 | 4.09 (inactive) | 0.722 (inactive) | 1.56 (inactive) | 0.391 (inactive) | 0.387 | -2.96 (inactive) | 0.289 (inactive) | -0.331 | 1.9 | 0.183 | 1.2 | 0.259 | -0.283 | 1.34 | -0.673 (inactive) | -0.291 | -0.381 | -0.579 (inactive)
CC(C)CON=C1C[C@@H](O)[C@@H](O)[C@@H]2[C@@H]3C(=O)N([C@@H](C)c4ccccc4)C(=O)[C@@H]3CC[C@H]12 | 0.525 (inactive) | -0.192 | 3.27 (inactive) | 0.149 (inactive) | 1.43 (inactive) | 0.106 (inactive) | -0.414 | -3.44 (inactive) | 1.18 (inactive) | 0.197 | 0.58 | -0.297 | -0.0223 | 0.844 | 0.933 | 0.658 | 0.341 (inactive) | 0.53 | -1.32 | -0.511 (inactive)

Source: PubChem BioAssay
